# Results filed as inconclusive are left out. The source holds several records for some structures; these can differ, active in one and inactive in another. Active and inactive are the calls of the source. How the source made its calls, unless noted: active means hit-call score of the fitted dose curve at least 0.9, where 1 is the maximum; inconclusive means response in the unintended direction; inactive means score below 0.9.
# Experiments:
# [1] = molecular target: Steroid hormone receptor ERR1 (Homo sapiens) (UniProt P11474); experiment: ATG_ERRa_TRANS: Attagene TRANS-FACTORIAL HepG2 Assay for human Estrogen-Related Receptor alpha (ERRa) (AID 2282971); conditions: HepG2 Attagene TRANS reporter, ERRa transactivation
# Outline: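 HepG2 cells were transiently transfected with multiple GAL4-UAS reporter units, then dosed with compound for 24 h. Total RNA was reverse-transcribed, reporter cDNA PCR-amplified and fluorescently labelled, and fragments resolved by capillary electrophoresis; induction was compared with DMSO.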
# [2] = molecular target: Estrogen-related receptor gamma (Homo sapiens) (UniProt P62508); experiment: ATG_ERRg_TRANS: Attagene TRANS-FACTORIAL HepG2 Assay for human Estrogen-Related Receptor gamma (ERRg) (AID 2282977); conditions: HepG2 Attagene TRANS reporter, ERRg transactivation;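 further: hits increase reporter signal over DMSO so potencies reflect activators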
# Outline: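 Transient HepG2 transfectants, 24 h compound exposure, GAL4-UAS reporter mRNA by RT-PCR/6-FAM labelling/capillary electrophoresis; positive direction vs DMSO.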
# [3] = ATG_ERE_CIS: Attagene CIS-FACTORIAL HepG2 Assay for Estrogen Response Element (ERE) (AID 2282940; active means hit-call score of the fitted dose curve at least 0.9, where 1 is the maximum; inactive means score below 0.9); conditions: HepG2 ERE cis-reporter, Attagene RNA transcript; actives raise or lower the signal
# Outline: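 Measuring endogenous transcription factor output, the assay doses transfected HepG2 cells for 24 hours and quantifies reporter transcripts by fluorescent RT-PCR and capillary electrophoresis, with DMSO as baseline.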
# [4] = molecular target: Estrogen receptor (Homo sapiens) (UniProt P03372); experiment: ATG_ERa_TRANS: Attagene TRANS-FACTORIAL HepG2 Assay for human Estrogen Receptor alpha (ERa) (AID 2282970); conditions: HepG2 Attagene TRANS ERa GAL4 reporter, mRNA
# Outline: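 Transactivation via ERa-Gal4 chimera in HepG2; 24 hour incubation; reporter mRNA detected by fluorescence RT-PCR and capillary electrophoresis.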
# [5] = molecular target: Bile acid receptor (Homo sapiens) (UniProt Q96RI1); experiment: ATG_FXR_TRANS: Attagene TRANS-FACTORIAL HepG2 Assay for Farnesoid X Receptor (FXR) (AID 2282979); conditions: HepG2 Attagene TRANS FXR-GAL4 reporter transcription;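 further: hits raise reporter mRNA above DMSO so AC50 marks FXR activation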
# Outline: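 Chimeric FXR-GAL4 activity in transiently transfected human HepG2 liver cells is scored as induction of reporter mRNA after 24 h of dosing. Detection uses RT-PCR with fluorescent labelling and capillary electrophoresis, with DMSO serving as baseline.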
# [6] = BSK_3C_TissueFactor: BioMAP Diversity Plus: 3C Assay for Tissue Factor Biomarker Activity (AID 2282997; active means hit-call score of the fitted dose curve at least 0.9, where 1 is the maximum; inactive means score below 0.9); conditions: BioMAP 3C HUVEC, tissue factor biomarker readout; actives raise or lower the signal
# Outline: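 Values derive from bidirectional curve fitting against DMSO of Tissue Factor ELISA signals, taken 24 h after dosing primary human umbilical vein endothelial cells.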
# [7] = BSK_3C_uPAR: BioMAP Diversity Plus: 3C Assay for Urokinase-type plasminogen activator receptor (uPAR) Biomarker Activity (AID 2282998; active means hit-call score of the fitted dose curve at least 0.9, where 1 is the maximum; inactive means score below 0.9); conditions: BioMAP 3C HUVEC, uPAR biomarker ELISA; actives raise or lower the signal
# Outline: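 Readout: ELISA for surface uPAR. System: human umbilical vein endothelial primary cells, 24 h after chemical exposure. Analysis: bidirectional fit, DMSO baseline.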
# [8] = BSK_4H_Eotaxin3: BioMAP Diversity Plus: 4H Assay for Eotaxin 3 Biomarker Activity (AID 2283000; active means hit-call score of the fitted dose curve at least 0.9, where 1 is the maximum; inactive means score below 0.9;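 on outcome: CCL26 protein level quantified by ELISA in parallel with SRB cytotoxicity check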); conditions: primary human endothelial cells (HUVEC); actives raise or lower the signal
# Outline: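 Endothelial primary cells (human umbilical vein) exposed to compound for 24 h. ELISA detection of Eotaxin-3.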
# [9] = read-out: Interleukin-1 alpha (IL1a), IL1A (gene 3552); experiment: BSK_BE3C_IL1a: BioMAP Diversity Plus: BE3C Assay for Interleukin-1 alpha (IL1a) Biomarker Activity (AID 2283016; active means hit-call score of the fitted dose curve at least 0.9, where 1 is the maximum; inactive means score below 0.9); conditions: primary human bronchial epithelial cells; actives raise or lower the signal
# Outline: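 Cultures of primary human bronchial epithelial cells receive test chemical. After 24 h, IL-1a is quantified by ELISA, while parallel wells are fixed in TCA and SRB-stained for total protein. Changes in either direction are fitted relative to DMSO.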
# [10] = read-out: Monokine induced gamma interferon (MIG), CXCL9 (gene 4283); experiment: BSK_3C_MIG: BioMAP Diversity Plus: 3C Assay for Monokine induced gamma interferon (MIG) Biomarker Activity (AID 2283021; active means hit-call score of the fitted dose curve at least 0.9, where 1 is the maximum; inactive means score below 0.9); conditions: primary human endothelial cells (HUVEC); actives raise or lower the signal
# Outline: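 After 24 h of treatment, human umbilical vein endothelial cultures (3C system) had their MIG biomarker level determined by ELISA, with DMSO serving as negative control.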
# [11] = CCTE_Harrill_HTTr_CellCount_MCF7: CCTE's Cell Proliferation Assessment for the High-Throughput Transcriptomics (HTTr) Platform, Harrill Lab (AID 2284012);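 further: count of Hoechst-stained nuclei per well by high-content imaging in MCF-7 cells; cells exposed to compound for six hours; intended direction is loss of nuclei count meaning fewer cells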
# Outline: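 Nuclei counting (Hoechst, high content imaging) in MCF-7 after a 6 h treatment at eight concentrations. Activity fitted bidirectionally, DMSO as negative control.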
# [12] = molecular target: Estrogen receptor beta (Homo sapiens) (UniProt Q92731); experiment: OT_ER_ERbERb_0480: Odyssey Thera (OT) 8-hour HEK293T Protein-Complementation Assay for Estrogen Receptor-beta/-beta Homodimer (AID 2283357);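 further: active means signal gain over DMSO baseline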
# Outline: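 Readout: increase in mean fluorescence intensity (nucleus for agonists; nucleus plus cytoplasm for antagonists) relative to DMSO, from a reporter-fragment complementation of human ER-beta LBD homodimer in HEK293T cells dosed 8 hours.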
# [13] = molecular target: Estrogen receptor beta (Homo sapiens) (UniProt Q92731); experiment: OT_ER_ERbERb_1440: Odyssey Thera (OT) 24-hour HEK293T Protein-Complementation Assay for Estrogen Receptor-beta/-beta Homodimer (AID 2283380);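 further: fluorescence gain from ER beta LBD homodimer complementation read by laser scanning cytometry; scored as signal increase over DMSO baseline for both agonists and antagonists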
# Outline: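 HEK293T cells stably expressing human ER-beta LBD (aa 310-547) PCA homodimer pair, dosed 24 h; formaldehyde-fixed, Draq5-stained. Readout: increase in nuclear (agonist) or nuclear plus cytoplasmic (antagonist) fluorescence intensity versus DMSO, gain-of-signal fitting.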
# [14] = molecular target: Peroxisome proliferator-activated receptor gamma (Homo sapiens) (UniProt P37231); experiment: OT_PPARg_PPARgSRC1_0480: Odyssey Thera (OT) 8-hour Protein-Complementation Assay for Peroxisome Proliferator-activated Receptor Gamma / SRC-1 Co-activator (AID 2283387);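 further: nuclear to cytoplasmic split Venus YFP fluorescence ratio reporting PPARg SRC-1 interaction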
# Outline: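 Read-out: 488 nm N/C fluorescence ratio from complemented Venus YFP fragments, ≥350 cells per image, gain-of-signal fitted against DMSO baseline. Fusions of PPARg/SRC-1 with IFP1/IFP2 expressed transiently in HEK293T; compounds applied 8 h.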
# [15] = molecular target: Peroxisome proliferator-activated receptor gamma (Homo sapiens) (UniProt P37231); experiment: OT_PPARg_PPARgSRC1_1440: Odyssey Thera (OT) 24-hour Protein-Complementation Assay for Peroxisome Proliferator-activated Receptor Gamma/ SRC-1 Co-activator (AID 2283388);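 further: nuclear to cytoplasmic ratio of reconstituted Venus YFP fluorescence in fixed imaged cells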
# Outline: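 Transient HEK293T, YFP fragments 1-158/159-239 (mutant IFP1/IFP2) fused to PPARg/SRC-1; 24 h dosing; fix 4% formaldehyde, Draq5; Opera imaging 488/635 nm; N/C ratio, gain vs DMSO.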
# [16] = ACEA_AR_agonist_AUC_viability: ACEA Biosciences xCELLigence Real-Time Cell Analysis on Androgen Receptor Agonism for Viability (AID 2283775);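 on AC50: viability read 80 hours after compound addition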
# Outline: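 Read-out is area under the impedance curve at 80 h post-dose in 22Rv1 cells, with DMSO as baseline and signal loss taken as reduced viability. Compounds ran in duplicate from 100 uM final.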
# [17] = ACEA_AR_antagonist_AUC_viability: ACEA Biosciences xCELLigence Real-Time Cell Analysis on Androgen Receptor Antagonism for Viability (AID 2283776);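 further: 22Rv1 human prostate cancer cells growing on impedance electrode plates; area under impedance growth curve at 80 h after dosing as viability; hits lower the growth signal relative to DMSO meaning cytotoxicity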
# Outline: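 Real-time electrical impedance tracks 22Rv1 proliferation after continuous compound exposure (top 100 uM final, 1:4 steps, 8 concentrations). The 80 h area-under-curve serves as the cytotoxicity readout relative to DMSO.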
# [18] = molecular target: Retinoic acid receptor RXR-alpha (Homo sapiens) (UniProt P19793); experiment: OT_NURR1_NURR1RXRa_0480: Odyssey Thera (OT) 8-hour HEK293T Protein Complementation Assay for Nurr1/retinoid X receptor (RXR) (AID 2283385)
# Outline: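 Compounds are applied to HEK293T cells carrying Nurr1 and RXRα linked to reporter fragments. After 8 h, fluorescence intensity reports heterodimer formation, with DMSO as baseline.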
# [19] = molecular target: Retinoic acid receptor RXR-alpha (Homo sapiens) (UniProt P19793); experiment: ATG_RXRa_TRANS: Attagene TRANS-FACTORIAL HepG2 Assay for human Retinoid X Receptor alpha (RXRa) (AID 2283012)
# Outline: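 Cells (HepG2) carried transiently transfected GAL4-responsive reporter units. Following a 24 h chemical incubation, reporter mRNA induction was read via RT-PCR fragment analysis; DMSO served as negative control and baseline.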
# [20] = molecular target: human Vitamin D Receptor (VDR), VDR (gene 7421) (UniProt P11473); experiment: ATG_VDR_TRANS: Attagene TRANS-FACTORIAL HepG2 Assay for human Vitamin D Receptor (VDR) (AID 2283022)
# Outline: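 Fluorescence of labelled reporter cDNA fragments, resolved by capillary electrophoresis, gives mRNA induction after 24 h treatment of HepG2 cells carrying transfected Gal4-fusion reporter units. Activity is fitted in the positive direction with DMSO as baseline.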
# Sequence of Peroxisome proliferator-activated receptor gamma (Homo sapiens) (P37231 whole entry, looked up, the tested form may be a part): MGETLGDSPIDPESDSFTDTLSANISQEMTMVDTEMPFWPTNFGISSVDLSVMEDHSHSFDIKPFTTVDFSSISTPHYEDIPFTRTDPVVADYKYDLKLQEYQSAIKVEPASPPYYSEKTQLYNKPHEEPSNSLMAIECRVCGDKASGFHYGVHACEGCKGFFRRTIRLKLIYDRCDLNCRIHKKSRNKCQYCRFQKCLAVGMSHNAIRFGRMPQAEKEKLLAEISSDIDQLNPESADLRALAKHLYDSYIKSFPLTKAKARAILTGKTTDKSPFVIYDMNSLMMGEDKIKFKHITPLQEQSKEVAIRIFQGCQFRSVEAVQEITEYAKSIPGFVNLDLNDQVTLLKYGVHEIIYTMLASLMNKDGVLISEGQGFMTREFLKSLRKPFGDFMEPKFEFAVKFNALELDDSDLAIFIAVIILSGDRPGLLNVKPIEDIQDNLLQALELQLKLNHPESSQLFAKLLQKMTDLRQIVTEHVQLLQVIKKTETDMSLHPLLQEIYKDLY
# Sequence of Estrogen receptor (Homo sapiens) (P03372 whole entry, looked up, the tested form may be a part): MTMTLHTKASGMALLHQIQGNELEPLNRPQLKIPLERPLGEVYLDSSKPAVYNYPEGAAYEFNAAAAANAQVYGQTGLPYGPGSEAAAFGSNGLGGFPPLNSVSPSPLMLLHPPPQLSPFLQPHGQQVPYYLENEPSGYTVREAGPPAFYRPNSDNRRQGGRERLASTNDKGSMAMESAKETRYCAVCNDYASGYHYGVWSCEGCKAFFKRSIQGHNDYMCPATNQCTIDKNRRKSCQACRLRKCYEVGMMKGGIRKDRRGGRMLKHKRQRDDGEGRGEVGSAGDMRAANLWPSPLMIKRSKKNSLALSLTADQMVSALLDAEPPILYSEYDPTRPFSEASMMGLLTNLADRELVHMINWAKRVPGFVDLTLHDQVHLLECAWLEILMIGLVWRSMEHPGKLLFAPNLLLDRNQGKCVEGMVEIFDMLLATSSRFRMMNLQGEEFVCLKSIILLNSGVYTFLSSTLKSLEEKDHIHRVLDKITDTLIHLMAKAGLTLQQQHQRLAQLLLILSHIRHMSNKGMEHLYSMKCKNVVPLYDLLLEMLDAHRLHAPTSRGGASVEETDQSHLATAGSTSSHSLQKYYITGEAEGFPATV
# Sequence of human Vitamin D Receptor (VDR), VDR (gene 7421) (P11473 whole entry, looked up, the tested form may be a part): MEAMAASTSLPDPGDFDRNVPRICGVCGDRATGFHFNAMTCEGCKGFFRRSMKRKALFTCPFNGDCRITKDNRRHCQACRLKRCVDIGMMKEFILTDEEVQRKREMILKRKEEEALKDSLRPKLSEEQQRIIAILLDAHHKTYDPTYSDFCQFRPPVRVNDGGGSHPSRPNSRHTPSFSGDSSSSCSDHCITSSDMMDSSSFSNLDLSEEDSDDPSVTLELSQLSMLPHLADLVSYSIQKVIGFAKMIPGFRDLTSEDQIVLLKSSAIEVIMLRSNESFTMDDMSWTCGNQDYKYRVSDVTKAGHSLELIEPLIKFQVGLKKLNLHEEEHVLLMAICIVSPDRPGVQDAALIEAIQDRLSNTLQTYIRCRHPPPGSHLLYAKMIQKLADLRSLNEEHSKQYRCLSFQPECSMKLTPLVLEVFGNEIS
# Sequence of Bile acid receptor (Homo sapiens) (Q96RI1 whole entry, looked up, the tested form may be a part): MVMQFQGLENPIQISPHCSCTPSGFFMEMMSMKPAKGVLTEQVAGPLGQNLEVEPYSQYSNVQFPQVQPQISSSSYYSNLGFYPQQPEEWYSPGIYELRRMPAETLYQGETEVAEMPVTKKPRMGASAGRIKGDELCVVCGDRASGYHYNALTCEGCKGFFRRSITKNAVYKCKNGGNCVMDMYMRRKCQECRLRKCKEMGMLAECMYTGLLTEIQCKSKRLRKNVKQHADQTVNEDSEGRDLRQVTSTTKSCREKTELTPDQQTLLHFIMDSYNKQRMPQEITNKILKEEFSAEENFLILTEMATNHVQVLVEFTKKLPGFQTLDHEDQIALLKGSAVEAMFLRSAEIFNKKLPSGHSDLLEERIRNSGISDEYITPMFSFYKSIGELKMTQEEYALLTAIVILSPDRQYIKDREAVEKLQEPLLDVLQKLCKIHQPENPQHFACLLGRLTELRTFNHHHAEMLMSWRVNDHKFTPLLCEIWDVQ
# Sequence of Estrogen-related receptor gamma (Homo sapiens) (P62508 whole entry, looked up, the tested form may be a part): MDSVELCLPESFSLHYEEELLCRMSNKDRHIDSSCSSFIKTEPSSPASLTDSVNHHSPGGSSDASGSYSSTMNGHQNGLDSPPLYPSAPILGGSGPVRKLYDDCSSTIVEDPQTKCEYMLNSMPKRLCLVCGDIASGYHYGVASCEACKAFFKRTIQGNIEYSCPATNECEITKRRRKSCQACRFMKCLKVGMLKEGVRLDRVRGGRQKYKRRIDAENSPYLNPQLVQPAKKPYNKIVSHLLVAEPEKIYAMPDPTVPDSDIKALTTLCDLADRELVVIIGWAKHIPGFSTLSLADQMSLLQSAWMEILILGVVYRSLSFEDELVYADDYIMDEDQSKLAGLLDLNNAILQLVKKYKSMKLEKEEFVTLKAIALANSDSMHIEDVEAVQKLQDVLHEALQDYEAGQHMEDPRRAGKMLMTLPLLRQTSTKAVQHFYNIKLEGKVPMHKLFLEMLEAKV
# Sequence of Estrogen receptor beta (Homo sapiens) (Q92731 whole entry, looked up, the tested form may be a part): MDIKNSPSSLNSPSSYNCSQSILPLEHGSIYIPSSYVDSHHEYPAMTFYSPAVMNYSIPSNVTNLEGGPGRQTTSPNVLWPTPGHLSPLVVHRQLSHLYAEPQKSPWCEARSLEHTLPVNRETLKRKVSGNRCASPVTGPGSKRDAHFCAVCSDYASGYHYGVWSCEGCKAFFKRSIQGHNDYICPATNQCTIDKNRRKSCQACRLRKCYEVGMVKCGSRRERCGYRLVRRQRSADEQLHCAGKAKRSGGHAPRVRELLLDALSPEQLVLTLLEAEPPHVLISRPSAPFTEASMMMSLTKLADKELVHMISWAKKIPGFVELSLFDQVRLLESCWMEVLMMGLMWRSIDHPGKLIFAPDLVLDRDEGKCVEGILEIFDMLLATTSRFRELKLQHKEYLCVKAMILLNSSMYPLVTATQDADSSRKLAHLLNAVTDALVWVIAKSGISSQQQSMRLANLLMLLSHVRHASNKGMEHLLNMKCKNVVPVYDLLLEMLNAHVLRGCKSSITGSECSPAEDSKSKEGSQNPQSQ
# Sequence of Retinoic acid receptor RXR-alpha (Homo sapiens) (P19793 whole entry, looked up, the tested form may be a part): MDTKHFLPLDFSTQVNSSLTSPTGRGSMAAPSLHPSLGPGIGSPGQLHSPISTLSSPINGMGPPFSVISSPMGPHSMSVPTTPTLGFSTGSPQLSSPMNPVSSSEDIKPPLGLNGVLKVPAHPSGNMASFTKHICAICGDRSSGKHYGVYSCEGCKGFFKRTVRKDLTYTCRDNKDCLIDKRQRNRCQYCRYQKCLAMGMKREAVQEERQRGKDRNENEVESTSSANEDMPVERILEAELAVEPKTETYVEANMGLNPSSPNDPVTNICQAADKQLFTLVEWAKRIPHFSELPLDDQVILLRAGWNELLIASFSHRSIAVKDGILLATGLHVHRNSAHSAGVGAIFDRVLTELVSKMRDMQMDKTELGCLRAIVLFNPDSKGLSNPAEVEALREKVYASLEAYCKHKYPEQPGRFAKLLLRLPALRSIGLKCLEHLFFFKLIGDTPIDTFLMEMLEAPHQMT
# Sequence of Steroid hormone receptor ERR1 (Homo sapiens) (P11474 whole entry, looked up, the tested form may be a part): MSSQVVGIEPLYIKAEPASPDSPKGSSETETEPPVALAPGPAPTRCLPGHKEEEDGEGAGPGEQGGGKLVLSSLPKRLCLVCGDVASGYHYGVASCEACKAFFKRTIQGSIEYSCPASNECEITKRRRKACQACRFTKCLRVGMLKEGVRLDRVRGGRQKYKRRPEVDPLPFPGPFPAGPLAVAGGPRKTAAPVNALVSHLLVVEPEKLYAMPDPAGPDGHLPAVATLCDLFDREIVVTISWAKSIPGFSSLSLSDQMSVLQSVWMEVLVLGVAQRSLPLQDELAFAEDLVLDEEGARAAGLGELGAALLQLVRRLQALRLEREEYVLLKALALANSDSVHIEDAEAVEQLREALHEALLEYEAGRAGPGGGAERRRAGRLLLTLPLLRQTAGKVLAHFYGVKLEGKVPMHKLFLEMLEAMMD
smiles,measurement,setting,value
CCCCCCC1CCOC1=O (centres undefined),outcome,[1],inactive
same,outcome,[2],inactive
CC(C)CCCCCCCOP(=O)(Oc1ccccc1)Oc1ccccc1,AC50,[3],27.5 µM (active)
same,AC50,[4],5.78 µM (active)
same,outcome,[1],inactive
same,outcome,[5],inactive
same,AC50,[6],9.9 µM (active)
same,AC50,[7],12.1 µM (active)
same,AC50,[8],20 µM (active)
same,AC50,[9],5.34 µM (active)
same,outcome,[10],inactive
CCC(C)(C)O,outcome,[3],inactive
same,outcome,[11],inactive
CC(C)[C@@H](C(=O)O[C@@H](C#N)c1cccc(Oc2ccccc2)c1)c1ccc(Cl)cc1,outcome,[12],inactive
same,outcome,[13],inactive
same,outcome,[14],inactive
same,outcome,[15],inactive
same,AC50,[16],41.6 µM (active)
same,outcome,[16],inactive
same,AC50,[17],50 µM (active)
same,outcome,[17],inactive
same,outcome,[11],inactive
CC(O)CN(CC(C)O)CC(C)O (centres undefined),outcome,[5],inactive
same,outcome,[13],inactive
same,outcome,[18],inactive
same,outcome,[16],inactive
CCCC=NO,AC50,[3],43.5 µM (active)
same,outcome,[4],inactive
same,outcome,[5],inactive
same,outcome,[19],inactive
same,outcome,[12],inactive
same,outcome,[13],inactive
same,outcome,[18],inactive
same,outcome,[14],inactive
same,outcome,[15],inactive
same,outcome,[16],inactive
same,outcome,[17],inactive
CC(=O)/C=C/c1ccccc1,outcome,[6],inactive
same,outcome,[7],inactive
same,outcome,[8],inactive
same,outcome,[19],inactive
same,outcome,[9],inactive
same,outcome,[10],inactive
same,outcome,[20],inactive
C=CCO,outcome,[18],inactive
same,outcome,[16],inactive
C=COCCCl,outcome,[3],inactive
same,outcome,[1],inactive
same,outcome,[2],inactive
same,outcome,[5],inactive
same,outcome,[11],inactive
C=C(Cl)Cl,outcome,[3],inactive
same,outcome,[4],inactive
same,outcome,[2],inactive
Cc1ccc(N(SC(F)(Cl)Cl)S(=O)(=O)N(C)C)cc1,outcome,[1],inactive
same,outcome,[2],inactive
same,outcome,[20],inactive
same,outcome,[11],inactive
O=CNC(N1CCN(C(NC=O)C(Cl)(Cl)Cl)CC1)C(Cl)(Cl)Cl (centres undefined),outcome,[3],inactive
same,outcome,[4],inactive
same,outcome,[1],inactive
same,outcome,[2],inactive
same,outcome,[19],inactive
same,outcome,[20],inactive
same,outcome,[13],inactive
same,outcome,[18],inactive
same,outcome,[14],inactive
same,outcome,[15],inactive
same,outcome,[16],inactive
same,outcome,[17],inactive
same,outcome,[11],inactive
N#CC(c1ccccc1)c1ccccc1,outcome,[1],inactive
same,outcome,[5],inactive
same,outcome,[20],inactive

# Source: PubChem BioAssay (EPA / NIEHS)
